Measured values reported in PubChem BioAssay AID504329 (Southern Research Specialized Biocontainment Screening …, 2011).
Screen size: about 340,000 compounds; about 1,000 (0.29%) were called active. No stated cut-off is given here; in the data, inconclusive means inhibition above about 27% without an active follow-up result; inactive means below that. A selection follows. Measured potencies and affinities stand elsewhere.

Assay: NS1A inhibition, H1N1 influenza, cell based functional assay (AID 504329)
Settings: percent inhibition, at 12.5 µM, active compounds read high

Compound	inhibition
COc1ccc(CCNC(=O)COC(=O)c2ccc(C)s2)cc1	-10% (inactive)
COc1ccc(C(CNC(=O)C2CC(=O)N(Cc3ccc(C)cc3)C2)N(C)C)cc1 (stereo not drawn)	-3.01% (inactive)
O=C(NCCc1ccc(F)cc1)C1CCCCC1	2.71% (inactive)
CCOC(=O)C1CCCN(C(=O)COc2ccc(N(C)S(=O)(=O)c3ccc(F)cc3)cc2)C1 (stereo not drawn)	-23.6% (inactive)
Cc1nnc(SCC(=O)Nc2ccc(Cl)cn2)n1Cc1ccccc1	1.7% (inactive)
CCOC(=O)Nc1n[nH]c(NC(=O)OCC)c1[N+](=O)[O-]	8.99% (inactive)
CN1/C(=C\C=Nc2ccc3ccccc3c2)C(C)(C)c2ccccc21	2.41% (inactive)
CN1/C(=C\C=Nc2ccccc2)C(C)(C)c2ccccc21	-3.07% (inactive)
CO/N=C/C=C1/N(C)c2ccccc2C1(C)C	11.6% (inactive)
CN1/C(=C\C=N\O)C(C)(C)c2ccccc21	-7.5% (inactive)
Cc1ccc(-c2nc(CNC(=O)c3cc(C)on3)cs2)cc1	-7.61% (inactive)
O=C(N/N=C/c1ccccc1)C1CCCN1C(=O)c1cc([N+](=O)[O-])cc([N+](=O)[O-])c1 (stereo not drawn)	-6.49% (inactive)
CNS(=O)(=O)c1cccc(C(=O)OCc2cc(=O)n3cc(Br)ccc3n2)c1	1.47% (inactive)
CCCCCSc1cc(OC)c(CCN)cc1OC	15.3% (inactive)
CCCCCSc1cc(OC)c(CCN(C)C)cc1OC	10.3% (inactive)
NC(=O)NCc1cccs1	-4.81% (inactive)
CC(C)N(Cc1nc2ccccc2[nH]1)C(C)C	-21.7% (inactive)
O=C(O)COCc1nc2ccccc2[nH]1	-15.3% (inactive)
CCn1c(SCC(=O)Nc2nccs2)nnc1-c1cccnc1	-5.86% (inactive)
O=C(CNC1CCCCC1)Nc1ccc([N+](=O)[O-])cc1C(=O)Nc1ccccc1F	-6.89% (inactive)
COc1cc(NC(=O)c2cc([N+](=O)[O-])ccc2NC(=O)CNCc2ccccn2)cc(OC)c1	-1.96% (inactive)

Compound	inhibition
O=C(CN1CCN(c2ccccn2)CC1)Nc1ccc([N+](=O)[O-])cc1C(=O)Nc1ccccc1F	12% (inactive)
COc1ccc(NC(=O)c2cc([N+](=O)[O-])ccc2NC(=O)CNC2CCCCC2C)c(OC)c1 (stereo not drawn)	-6.01% (inactive)
CCn1c(=O)c([N+](=O)[O-])c(NC2CCS(=O)(=O)C2)c2ccccc21 (stereo not drawn)	-2.22% (inactive)
CC(C)C(c1nnnn1C(C)(C)C)N1CCC(Cc2ccccc2)CC1 (stereo not drawn)	-3.35% (inactive)
CCCN(CCC)Cc1c(C(=O)N/N=C/C(C)=C\c2ccccc2)nnn1-c1nonc1N	6.9% (inactive)
COc1cc(/C=C(\NC(=O)c2ccccc2)C(=O)NC(C(=O)O)c2ccccc2)cc(OC)c1OC (stereo not drawn)	2.4% (inactive)
CC(C)COCc1ccc(O)c2ncccc12	1.04% (inactive)
c1ccc2c(-c3nn[nH]n3)cccc2c1	-2.59% (inactive)
Cc1ccc([N+](=O)[O-])c2cccnc12	-5.17% (inactive)
Cc1ccc(NCc2ccc(O)c3ncccc23)cc1	-2.47% (inactive)
Cc1ccccc1NCc1ccc(O)c2ncccc12	11.8% (inactive)
Cc1cccc(NCc2ccc(O)c3ncccc23)c1	-1.23% (inactive)
O=[N+]([O-])c1ccc(O)c2cccnc12	-3.9% (inactive)
Cc1ccccc1-c1nn[nH]n1	-2.96% (inactive)
Cc1ccccc1Nc1nc(-c2cccnc2)nc2ccccc12	-4.04% (inactive)
CCOc1ccccc1-n1c(O)c(C=NCCCn2ccnc2)c(=O)[nH]c1=O	3.36% (inactive)
CN1CCC(N(C)C(=O)c2ccccc2F)CC1	17.7% (inactive)
CN1CC2=Cc3ccccc3OC23Oc2ccccc2C=C3C1	3.84% (inactive)
O=C(CCCOc1ccccc1)Nc1cccc(S(=O)(=O)N2CCCCC2)c1	-17.5% (inactive)
CCN1CCN(C(=O)CS(=O)(=O)Cc2nc(-c3cccc(OC)c3)oc2C)CC1	-5.29% (inactive)
NC(=O)C1CCN(S(=O)(=O)Cc2ccccc2Cl)CC1	4.51% (inactive)

Compound	inhibition
COc1ccc(CNC(=O)c2cc(C)nn2-c2ccccc2)cc1	0.54% (inactive)
COC(=O)c1ccc(Cn2nc(-c3ccccc3)ccc2=O)cc1	-6.12% (inactive)
O=C1OCC(c2ccccc2)=C1c1ccccc1[N+](=O)[O-]	-4.03% (inactive)
COCCn1ccc2c(OCC(=O)NCCc3ccccc3)cccc2c1=O	-4.46% (inactive)
COCc1ccc(O)c2ncccc12	2.78% (inactive)
Oc1ccc(Cl)c2cccnc12	-4.63% (inactive)
CCCOCc1ccc(O)c2ncccc12	-7.06% (inactive)
Oc1ccc(F)c2cccnc12	3.59% (inactive)
Cc1ccsc1C1CC(=O)NC2=C1C(=O)CC(C)(C)C2 (stereo not drawn)	-0.46% (inactive)
Cc1ccc(CNC(=O)C2CCC(=O)N(CCc3cccc(F)c3)C2)s1 (stereo not drawn)	11.3% (inactive)
O=C(Nc1c2c(nn1-c1cccc(Cl)c1)CS(=O)(=O)C2)c1ccc2c(c1)OCO2	0.57% (inactive)
Cc1nn(-c2ccccc2)c(C)c1/C=N/NC(=O)c1cc(O)cc(O)c1	-10.7% (inactive)
Cc1nn(-c2ccccc2)c(C)c1/C=N/NC(=O)c1cc(-c2ccccc2)n[nH]1	-0.6% (inactive)
Cc1nn(-c2ccc(F)cc2)c(Cl)c1/C=N/NC(=O)c1ccc(O)cc1	9.96% (inactive)
Cc1nn(-c2ccccc2)c(N2CCCC2)c1/C=N/NC(=O)c1cc2ccccc2cc1O	2.95% (inactive)
Cc1ccc(-c2cc(C(=O)N/N=C/c3c(C)nn(-c4ccccc4)c3C)[nH]n2)cc1	11.2% (inactive)
Cc1nn(-c2ccccc2)c(C)c1/C=N/NC(=O)c1ccccc1O	6.87% (inactive)
COc1ccc(-c2nc(CS(=O)CC(=O)N3CCN(C)CC3)c(C)o2)cc1OC (stereo not drawn)	-3.22% (inactive)
COc1ccc(CCCc2nnc(SCC(=O)Nc3cc(C)c(C)cc3Br)o2)cc1	-5.67% (inactive)
O=C(CS(=O)(=O)Cc1ccccc1)N1CCN(C(=O)c2ccco2)CC1	-6.89% (inactive)
Cc1ccc(S(=O)(=O)N/N=C(\c2ccccc2)c2cccnc2)cc1	-2.16% (inactive)
